Screens from PubChem BioAssay.
This is one part of a sample in which hits are shown more often than they occur.
mcGAS MS inh – inhibitors of mouse cGAS; inhibition, % at 12.5 µM; 0.18% of 130,000 active; AID 1259397; recombinant mouse cGAS, cGAMP by RapidFire MS;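 active means inhibition of cGAS enzyme activity at or above 60%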;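 further: enzyme stimulated by 45 bp dsDNA with ATP and GTP substrates; cGAMP share of summed cGAMP plus half ATP and half GTP signals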
Target sequence (Q8C6L5 whole entry, looked up): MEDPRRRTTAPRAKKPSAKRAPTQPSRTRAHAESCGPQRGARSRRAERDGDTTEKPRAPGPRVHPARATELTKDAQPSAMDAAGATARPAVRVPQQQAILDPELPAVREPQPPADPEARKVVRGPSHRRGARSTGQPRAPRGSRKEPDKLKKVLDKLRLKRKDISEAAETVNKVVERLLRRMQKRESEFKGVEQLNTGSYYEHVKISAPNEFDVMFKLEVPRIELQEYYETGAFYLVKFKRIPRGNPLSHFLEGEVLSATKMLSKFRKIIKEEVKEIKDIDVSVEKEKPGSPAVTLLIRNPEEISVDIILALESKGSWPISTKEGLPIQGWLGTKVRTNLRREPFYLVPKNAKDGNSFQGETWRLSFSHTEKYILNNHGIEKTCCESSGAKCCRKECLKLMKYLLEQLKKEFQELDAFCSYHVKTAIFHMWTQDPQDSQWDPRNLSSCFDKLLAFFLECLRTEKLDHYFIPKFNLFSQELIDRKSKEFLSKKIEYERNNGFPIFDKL
Numbers stand for hits; 0 = inactive.

SMILES	mcGAS MS inh
Cc1cc(O)c(C2=Nc3ccccc3SC(c3ccc([N+](=O)[O-])cc3)C2)c(=O)o1 (configuration not stated)	0
CC1Sc2ccccc2N(Cc2ccccc2Cl)C1=O (configuration not stated)	69
Cc1cc(=O)oc2c(-c3cc(-c4cccs4)nc(N)n3)c(O)ccc12	0
CC1CCN(C)c2ccccc2N1C(=O)CCNC(=O)C(C)(C)C (configuration not stated)	0
Cc1oc2ccccc2c1C#N	0
C(CCNc1nc2nonc2nc1N1CCSCC1)CCN1CCOCC1	0
O=C(c1c(O)c2ccccc2oc1=O)C1CCC1	0
Cc1cc(N2CCOCC2)nc(Nc2ccc(NC(=O)CC(C)(C)C)cc2)n1	0
O=C(O)c1cccc(Oc2ccc(Cl)c(Cl)c2)n1	0
Cc1ccc(CNC(=O)c2ccccc2C(F)(F)F)cn1	0
Cc1oc(C)c(C(=O)Nc2cccc(N3CCCC3=O)c2)c1C	0
Cc1cc(C(=O)NNC(=O)CCNC(=O)c2ccco2)c(C)o1	0
CSc1ccccc1NC(=O)C1(C)CCN1C(=O)C1CCCCC1 (configuration not stated)	0
COC1CCN(C(=O)c2coc(COc3cccc(C(F)(F)F)c3)n2)CC1	0
O=C1C(n2c(=O)sc3ccccc32)CCN1CC(F)(F)F (configuration not stated)	0
Cc1c(Cl)cccc1-c1ccc(CNc2nn[nH]n2)o1	0
Cc1noc(C)c1CCC(=O)Nc1ccc2oc3ccccc3c2c1	0
CN(CC(=O)Nc1cc(F)ccc1F)S(=O)(=O)c1ccc2c(c1)OCCCO2	0
O=C(c1cccs1)N1CCC(c2nc3cc(Cl)ccc3s2)CC1	0
CSC1(CNc2ccc(Br)cn2)CCOCC1	71
c1ccc(-c2cnn3cc(CN4CCCC(Cn5ccnc5)C4)cnc23)cc1 (configuration not stated)	0
Cc1cc(Cl)ccc1N=Cc1nc(-c2ccccc2Br)oc1O	0
CC(C)COC(=O)N1CCC(C(=O)N2C(C)CCCC2C)CC1 (configuration not stated)	0
O=C(NCc1ccc(F)cc1)C(=O)Nc1cc2c3c(c1)CCN3C(=O)CC2	0
CC(C)c1cc(=O)[nH]c(-n2nc(-c3cccs3)cc2NC(=O)c2ccc(Br)o2)n1	0
SMILES	mcGAS MS inh
Cc1ccc(-c2nc(C=Nc3ccc4nc(NC(=O)C5CCCCC5)sc4c3)c(O)o2)cc1	0
CCc1ccsc1C(=O)Nc1cccc(CS(C)(=O)=O)c1C	0
O=C(O)CN1C(=O)/C(=C2/C(=O)N(CC(=O)O)c3ccccc32)SC1=S	0
CC1=C(c2ccc(Cl)cc2)[N+](=O)C(C)(c2ccc(Br)cc2)N1[O-] (configuration not stated)	90
CN1CCC(N(Cc2ccccc2)C(=O)Nc2ccc(NC(=O)C3CC3)cc2)CC1	0
CC1Sc2ccc(-c3ccco3)cc2N(Cc2ccccc2Cl)C1=O (configuration not stated)	69
Cc1cc(Br)ccc1NC(=O)CNC(=O)CCc1cccs1	0
Nc1nnc(Sc2ncc([N+](=O)[O-])s2)s1	67
CCc1c(C)[nH]n(-c2nc3ccccc3[nH]2)c1=O	0
CN(CCO)c1nc(N)c2c(N)nc3c(c2c1C#N)CC(=O)N3CCC1=CCCCC1	0
Cc1cc(C)cc(NC(=O)c2c(C)cc(=O)n(-c3ccccc3)c2C)c1	0
Cc1[nH]n(-c2nc3ccccc3[nH]2)c(=O)c1C	0
Cn1cc(/C=C2/CSc3c(Cl)cccc3C2=O)c(=O)n(C)c1=O	0
CCOC(=O)c1c[nH]cc(C)c1=O	0
COc1cc(C=C2C(=O)N(C)C(=O)N(C)C2=O)ccc1O	0
COc1ccccc1C1CCCN1C(=O)c1cc2n(n1)CCNC2 (configuration not stated)	0
O=C(O)C1CSC(c2cc(Br)ccc2O)N1 (configuration not stated)	0
Cn1ccsc1=NC(=O)c1ccc(NC(=O)OC(C)(C)C)cc1	0
O=[N+]([O-])c1cc(C(F)(F)F)cc([N+](=O)[O-])c1N1CCN(CCO)CC1	0
COCCN1CCN(C(=O)CCc2nnc(CCc3ccc(OC)cc3)o2)CC1	0
Cc1[nH]n(-c2nc3ccccc3[nH]2)c(=O)c1C1OC(=O)c2ccccc21 (configuration not stated)	99
CCOC(=O)c1nn(-c2ccccc2Cl)c(=O)cc1OCC(=O)Nc1ccc(Cl)cc1	0
COc1ccc(CCC(=O)N2CCN(Cc3nnc(C4CC4)o3)CC2)cc1	94
O=C(CC1=C(c2cccs2)CCC1=O)Nc1cnc2n1CCCC2	0
N[C@@H](Cc1cc(-c2ccc(Cl)cc2Cl)cc(CP(=O)(O)O)c1O)C(=O)O	70
SMILES	mcGAS MS inh
Cc1nc2c(c(N(C)C)n1)CCN(S(=O)(=O)c1c(C)nn(C)c1Cl)C2	0
NC(Cc1ccc(O)cc1)C(=O)O (configuration not stated)	0
COc1ccc2[nH]c(-c3nn4c(C(C)C)nnc4s3)cc2c1	0
O=c1oc2c(O)c(O)cc3c(=O)oc4c(O)c(O)cc1c4c23	93
CCOC(=O)c1c(NC(=O)c2cc3ccccc3o2)sc(C(N)=O)c1C	0
Cc1nn(C)cc1-c1ccnc(N2CCC(c3nc4ccc(F)cc4[nH]3)CC2)n1	0
CCOC(=O)c1ccc(-n2ccc3c(cnc4nc(SCC)nn43)c2=O)cc1	0
COc1ccc(NS(=O)(=O)c2cc(C)ccc2C)cc1OC	0
CCNC(=O)C1(C)CCCN(CC(=O)c2ccc(Br)cc2)C1 (configuration not stated)	0
COc1cc(/C=c2\sc3nc4cc(Br)cnc4n3c2=O)ccc1O	72
CC(C)(C)OC(=O)Nc1ccncc1C(=O)c1ccccc1	0
Cc1cccc(N=Cc2nc(-c3cccc4ccccc34)oc2O)c1	88
S=c1n(CN2CCCC2)nc(C2COc3ccccc3O2)n1-c1ccccc1 (configuration not stated)	0
CSCC[C@@H](CO)n1ccnc1-c1oc2ccccc2c1C	0
NC(=O)NO	0
N#Cc1ccc(/C=C2\SCCc3ccccc3C2=O)cc1	0
CSc1nc2ncc(C(=O)c3cc(Cl)cc(Cl)c3O)cc2c(=O)[nH]1	0
c1ccc2c(c1)OCC(c1nn3c(CN4CCOCC4)nnc3s1)O2 (configuration not stated)	0
O=C1CNc2c(c(=O)oc3ccccc23)N1	96
COc1ccc(C(C)=O)cc1CN1C(=O)C(C)ON=C1c1cccc(C)c1 (configuration not stated)	0
Cc1cc(O)c(-c2ccn[nH]2)c(=O)o1	0
Clc1ccc2c(-n3ccnc3)ccnc2c1	67
O=C(Cc1ccc2c(c1)OCO2)N1CCCC2(C1)C(=O)Nc1ccccc12 (configuration not stated)	0
O=C(O)C1CSC(c2cc(Br)c(O)c(Br)c2)N1 (configuration not stated)	87
O=c1oc2ccc(O)cc2c2c1NCCC2	0
NC(=O)n1c(O)c(C(=O)c2cccs2)c2cc(Cl)ccc21	70
CCCNC(=O)C1(C)CCN(CCC(=O)c2ccc(Br)cc2)C1 (configuration not stated)	64
O=C(Nc1ccc(F)cc1Cl)N(Cc1ccco1)C1CC1	0
